From PubChem BioAssay
A selection: hits, their analogues and other compounds. The true share with any hit is near 5.2%.
TrxR1 substrate = is turned over as a substrate by rat TrxR1; O89049; purified TrxR1 substrate turnover, NADPH consumption readout; Potency, µM (doses to about 114 µM); 390,000 compounds, 0.01% hits; AID 588456; also: nearly all actives have a fitted effect of over 50% in size
Target sequence (O89049 whole entry, looked up): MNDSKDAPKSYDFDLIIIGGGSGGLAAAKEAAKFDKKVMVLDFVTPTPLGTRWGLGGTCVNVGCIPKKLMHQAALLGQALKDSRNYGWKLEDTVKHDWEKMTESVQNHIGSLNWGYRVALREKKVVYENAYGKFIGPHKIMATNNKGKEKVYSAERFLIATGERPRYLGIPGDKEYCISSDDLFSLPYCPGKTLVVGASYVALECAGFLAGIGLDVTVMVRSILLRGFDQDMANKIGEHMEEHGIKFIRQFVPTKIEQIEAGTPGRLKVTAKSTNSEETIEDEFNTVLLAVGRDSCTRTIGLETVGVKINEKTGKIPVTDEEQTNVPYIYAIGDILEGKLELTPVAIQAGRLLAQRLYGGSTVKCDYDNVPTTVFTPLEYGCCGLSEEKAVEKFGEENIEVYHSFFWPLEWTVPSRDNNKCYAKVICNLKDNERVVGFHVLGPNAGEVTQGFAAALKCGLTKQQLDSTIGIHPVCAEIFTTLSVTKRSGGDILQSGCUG
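Rat TrxR1, dispensed at 90 nM, was prereduced with 400 uM NADPH (final) for 5 min at ~22 deg C, then incubated with compound 15 min before 400 uM selenite. A first-read NADPH fluorescence drop versus no-compound background flagged substrates.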
PLK1 PBD block = PLK1 (human) polo-box domain binding inhibition. Potency, µM, usual class: inhibitors. 360,000 compounds, 2.8% hits. P53350. Plk1 PBD binding of FITC phosphopeptide, fluorescence polarization. AID 720504; also: series mostly up to about 57 µM; nearly all actives have a fitted effect of over 65% in size
rTrxR1 inhibitor = rat TrxR1 inhibition; 390,000 compounds, 1% hits; O89049; recombinant rTrxR1, NADPH fluorescence consumption, selenite substrate; Potency, µM (highest dose often 114 µM), usual class: inhibitors; AID 588453; also: nearly all actives have a fitted effect of over 65% in size
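Rat TrxR1 (90 nM in the dispensed reagent) was pre-reduced with 400 uM NADPH for 5 min at room temperature, then incubated with compound for 15 min. After 400 uM selenite was added, NADPH fluorescence (Ex 340/Em 450 nm) was followed for 8 min.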
IDH1 R132H inh = inhibitors of human mutant IDH1 R132H; 390,000 compounds, 0.093% hits; O75874; IDH1-R132H enzyme, NADPH consumption, diaphorase/resazurin fluorescence; AID 602179; Potency, µM (highest dose often 76.6 µM), hits mostly inhibitors; also: nearly all actives have a fitted effect of over 65% in size
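IDH1-R132H (0.5 ug/mL) preincubated 30 min with compound, then NADPH (0.016 mM) and alpha-KG (2 mM) added; 80 min at RT, pH 7.5. Remaining NADPH coupled via diaphorase/resazurin to fluorescence (540/590 nm); concentration-response curves normalized to no-enzyme control.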
Sfp PPTase inh = Sfp phosphopantetheinyl transferase inhibition | Potency, µM, hits mostly inhibitors | Biochemical Sfp PPTase activity, qHTS | Q9F4F7 | 310,000 compounds, 3.5% hits | AID 1490;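 also: the enzyme is Sfp with the accession as filed and its product quenches rhodamine fluorescence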
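Fluorescence-quenching assay: 15 nM Sfp-PPTase preincubated 15 min at room temperature with compound, then 5 uM rhodamine-CoA and 12.5 uM BHQ-2-labelled YbbR peptide added. Fluorescence (ex 525/em 598 nm) read at start and after 30 min; difference gives rate.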
VDR inh = vitamin D3 receptor (human) inhibition; VDR-SRC2-3 peptide fluorescence polarization, 2 h; Potency, µM, most hits filed as inhibitors; 400,000 compounds, 0.93% hits
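Two reagent solutions held at 4 deg C in the dark were dispensed, compounds pinned at 23 nl, and the mixture incubated 2 h at room temperature. Read-out: fluorescence polarization of VDR–SRC2-3 peptide binding.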
Hits are given with their value; . = inactive; ? = inconclusive; / = no result shown; [ ] = dose if it differs, or a comment. Calls follow the shape of the dose curve; as a rule, active = well fitted curve in the direction sought with a large enough effect; inconclusive = small, poorly fitted or top-dose-only effect, or another doubt; inactive = no such curve, though single readings can be large; an effect the other way counts as inactive or inconclusive.

SMILES	TrxR1 substrate	PLK1 PBD block	rTrxR1 inhibitor	IDH1 R132H inh	Sfp PPTase inh	VDR inh
Cc1ccc(NC(=O)c2ccccc2)cc1C	.	.	.	.	/	.
CCOC(=O)c1c(-c2ccc(OC)cc2)csc1NC(=O)CCN1C(=O)c2ccccc2C1=O	.	11µM	.	.	50µM	.
CN(Cc1ccco1)S(=O)(=O)c1ccc(CN2C(=O)c3cccnc3C2=O)s1	.	27µM	.	.	.	.
CN(C)c1ccc(CNC(=O)C2Cc3c(-c4ccccc4Oc4ccccc4)ccnc3O2)cc1 (stereo not drawn)	/	.	/	/	/	/
CC(Sc1nc(-c2ccccc2)cc(C(F)(F)F)n1)C(=O)O (stereo not drawn)	.	27µM	.	.	.	.
O=C(COc1ccc2c(-c3ccccc3)cc(=O)oc2c1)NCC1CCC(C(=O)O)CC1 (stereo not drawn)	.	.	.	.	.	.
CN1[C@H](Cc2ccccc2)C=C[C@]1(C)C(=O)NCC1CC1	/	/	/	/	.	/
COc1ccc(Cn2c(SCc3ccccc3C)nc3cc(OC)c(OC)cc3c2=N)cc1	/	/	/	/	1.26µM	/
Oc1c(Cl)cc(CN2CCOCC2)c2cccnc12	.	?	?	.	/	?
Cc1ccc(-c2nc3ccccc3o2)cc1NC(=O)COc1ccccc1C	.	/	.	/	/	/
COc1ccc(N2CCN(C(=O)COC(=O)COc3ccc(C#N)cc3)CC2)cc1	.	.	.	.	/	.
Cc1cnc(NC(=O)CC2OC(=O)c3ccccc32)s1 (stereo not drawn)	.	.	.	.	/	.
O=C(CC1C(=O)NCCN1Cc1cccc(F)c1)NCCCOc1cccnc1 (stereo not drawn)	.	23.8µM	.	.	.	.
CCOC(=O)N1CCN(c2cc(=O)n(-c3ccc(Br)cc3)c(=O)[nH]2)CC1	.	.	17.8µM	.	.	?
COc1ccc(N=C/C=C2\C=C(c3ccccc3)OC(C)(C)O2)cc1	.	?	.	.	79µM	.
CC1=Cc2ccccc2C(C#N)N1C(=O)c1ccccc1 (stereo not drawn)	.	.	.	.	.	.
Cc1ccc(NC(=S)NCCN2CCOCC2)cc1F	.	.	.	.	.	.
CCOc1ccc(NC(=O)c2cc(=O)c3cc(CC)ccc3o2)cc1	.	/	.	.	/	.
O=C(c1cc2nc(-c3ccco3)cc(C(F)(F)F)n2n1)N1CCCCCC1	.	.	.	.	56µM	.
COCCN(CCOC)c1nc(C)nc2c1nc(-c1ccccc1)n2CCN(C)C	/	/	/	/	.	/
O=C(NC1CCCC1)C(=O)N(Cc1cccnc1)C(C(=O)NC1CCCC1)c1ccco1 (stereo not drawn)	.	.	.	.	.	.
O=C(CCS(=O)(=O)c1ccc(Br)cc1)Nc1ccc(F)cc1F	.	/	.	.	/	.
CCCn1c(CCC(=O)O)ccc1-c1ccccc1	.	12µM	.	.	.	?
C/C(=N\NS(=O)(=O)c1ccc(Cl)c([N+](=O)[O-])c1)c1cc2ccccc2o1	.	?	?	.	.	.
CCCCOc1ccc(C(=O)CCN2CCOCC2)cc1	.	24µM	3.5µM	.	?	32µM
SMILES	TrxR1 substrate	PLK1 PBD block	rTrxR1 inhibitor	IDH1 R132H inh	Sfp PPTase inh	VDR inh
CN(C)Cc1cc(C(C)(C)C)cc(C(C)(C)C)c1O	.	.	.	.	.	.
COc1ccc(C(=O)/C=C/C(=O)N(CC(=O)NCCC(C)C)Cc2cccs2)c(O)c1	.	34µM	2.8µM	.	3.5µM	.
Cc1cccc(NC(=O)c2sc3nc(-c4ccc(F)cc4)cn3c2C)n1	.	.	.	.	50.1µM	.
CC1CC(NC(=O)Cc2ccc(Br)cc2)CC(C)(C)C1 (stereo not drawn)	.	6µM	.	.	.	?
O=C(CNC(=O)c1ccco1)N/N=C/c1c[nH]c2ccccc12	.	.	.	.	.	.
CC/C(=C/c1ccccc1)c1cc(Oc2ccccc2)cc2oc3ccccc3c12	.	/	.	/	/	/
Cc1ccc(S(=O)(=O)Nc2nnc(CC(C)(C)C)s2)cc1	.	27µM	.	.	79µM	.
O=C(CCNc1ccc(F)c(Cl)c1)c1ccco1	.	.	?	.	.	.
COC(=O)c1ccc(C(=O)Nc2ccc(C(C)C)cc2N)cc1	.	30µM	.	.	.	.
O=C(c1ccco1)N1CCN(Cc2nnnn2CC2CCCO2)CC1 (stereo not drawn)	.	11.9µM	.	.	.	?
CCc1cc[n+](-c2nc([O-])sc2C=O)cc1	.	?	.	.	50µM	.
Cc1ccc(C2CC(=O)NC(SCCC(C)C)=C2C#N)cc1 (stereo not drawn)	.	13µM	.	.	45µM	.
CNC(=O)C(=O)Nc1nc(C23CC4CC(CC(C4)C2)C3)cs1	.	30µM	.	.	.	.
CCN1C(=O)/C(=C/c2ccc(C)o2)N(C)C1=S	.	.	31.6µM	.	6.31µM	?
CCOC(=O)C1=CCC2C(=O)N(C)C(=O)C12 (stereo not drawn)	/	.	/	/	/	/
Cc1nc2cc(-c3cccc(F)c3)nn2c(C)c1CCC(=O)NC(C)c1ccccc1 (stereo not drawn)	.	/	.	.	/	.
COc1ccc2[nH]c3c(=S)nc[nH]c3c2c1	.	.	.	.	50.1µM	.
CC1CCCC(NC(=O)NC(=O)COC(=O)C2=NN(c3ccccc3)C(=O)CC2)C1C (stereo not drawn)	.	.	.	.	/	.
CC(=O)Nc1ccc(SCC(=O)Nc2ccc3c(c2)OCCO3)cc1	.	12µM	.	.	/	?
COc1cccc([C@@H]2Oc3ccc(OC)cc3C(=O)[C@H]2OC(=O)NS(=O)(=O)c2ccc(F)cc2)c1	/	/	/	/	.	.
CC(C)NS(=O)(=O)c1ccc(OCC(=O)Nc2ccc(F)cc2)cc1	.	24µM	.	.	.	.
O=C(CCNc1cccc(Cl)c1)c1cccs1	.	.	10µM	.	.	.
COc1ccc(CCNC(=O)C(=O)NCC(c2ccc3c(c2)OCO3)N2CCOCC2)cc1OC (stereo not drawn)	.	/	.	.	/	.
Cc1ccc(CCNC(=O)CN2C(=O)COc3ccc(S(=O)(=O)N4CCCCCC4)cc32)cc1	.	/	.	.	/	.
Cc1ccc(S(=O)(=O)N2CCN(C(=O)CN3CCc4ccccc4C3)CC2)cc1	.	.	.	.	44.7µM	.
CC1(C)OC2C(CO)OC(n3cnc4c(=O)[nH]cnc43)C2O1 (stereo not drawn)	/	/	/	/	.	.
